This is an account of results in the supplement of paper PMC9135407.

The assay concerns primary human hepatic stellate cells (donor 1). Briefly: scaled lipid accumulation score (0 = DMSO-like, 1 = nortriptyline-like); higher = stronger HSC inactivation (lipid re-accumulation), active = hit call of the paper. The conditions noted are these: 48 h. On the procedure: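 Primary lipid accumulation screen in primary human hepatic stellate cell myofibroblasts (donor 1, passage 8) in 384-well plates. 100 nL of library compound was pin-transferred into 30 µL medium in duplicate, and cells were treated for 48 h. The 'Scaled' score combines distance from plate baseline, toxicity and reproducibility penalties, and is normalised to nortriptyline (positive) and DMSO (negative) controls on each plate. A hit is defined as scaled >0.85 or among the top 3 wells per plate.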

Where [1] appears, read: library stock concentration: 3.33 mM.
[2] abbreviates: library stock concentration: 10 mM.
[3] abbreviates: library stock concentration: 1 mM.
[4] abbreviates: library stock concentration: 80 uM.
The mark [5] stands for this setting: library stock concentration: 400 uM.
Where [6] appears, read: library stock concentration: 2 mM.

Values joined by “and” are separate entries in the source; they are usually repeats but may differ in a detail not shown here. Identical values can stand only once. Counter-ions that a name gives are not always drawn. Screen size: about 5,800 compounds; about 620 (11%) showed activity. This is one part of a sample in which actives are shown more often than they occur. Values without a mark were called inactive.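 Rule for the calls: active = score above a cut-off or among the top three wells of a plate; in these data no inactive exceeds 0.85.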

As for `CN(C)CCCOc1nn(Cc2ccccc2)c2ccccc12` [Benzydamine hydrochloride], the “scaled lipid accumulation score” value was 0.652. Further, the “scaled lipid accumulation score” value (library stock concentration: 5.8 mM) is 0.429. With `CC(C)(OCc1nn(Cc2ccccc2)c2ccccc12)C(=O)O` [Bindarit], the “scaled lipid accumulation score” value by setting is: under setting [1], at most 0; under setting [2], at most 0. Regarding `CN(C)CCCOc1nn(Cc2ccccc2)c2ccccc12.Cl` [Benzydamine HCl], under setting [2], the “scaled lipid accumulation score” value was 1.08 (active). For `COc1cc2c(cc1Cc1cccc(Cl)c1F)c(=O)c(C(=O)O)cn2[C@H](CO)C(C)C` [Elvitegravir (GS-9137, JTK-303)], the “scaled lipid accumulation score” value is at most 0 under setting [1] and at most 0 under setting [2]. Regarding `O=C(O)CCCCCCC1C(=O)N(Cc2ccccc2)C(=O)N1NCC(O)C1CCCCC1` (centres undefined), the “scaled lipid accumulation score” value under setting [3] was at most 0. Regarding `CCCn1cc(-c2ccnc(NC3CCN(Cc4cccnc4)CC3)n2)c(C)n1`, under setting [2], the “scaled lipid accumulation score” value was 0.91 (active). The same measure, in the same setting: with `COC(=O)C[C@](O)(CCCC(C)(C)O)C(=O)O[C@@H]1C(OC)=C[C@]23CCCN2CCc2cc4c(cc2[C@H]13)OCO4` [Homoharringtonine] the figure was 1.27 (active). `O=C1O/C(=C/Br)CCC1c1cccc2ccccc12` (centres undefined) [Bromoenol lactone]: the “scaled lipid accumulation score” value under setting [3] was at most 0. For the molecule `O=c1[nH]c(C2CCCN2)nc2c1oc1ccc(Cl)cc12` (centres undefined), the “scaled lipid accumulation score” value by setting is: under setting [4], at most 0; under setting [5], 0.055; under setting [6], at most 0; under setting [2], at most 0. With `O=C(O)CCC/C=C\C[C@@H]1[C@@H](/C=C/[C@@H](O)C2CCCCC2)[C@H](O)C[C@@H]1O` [15-cyclohexyl pentanor Prostaglandin F2.alpha.], the “scaled lipid accumulation score” value under setting [3] was at most 0. Turning to `CCCCC/C=C\C/C=C\C/C=C\C/C=C\CCCCCC(=O)O` [Adrenic Acid], under setting [3], the “scaled lipid accumulation score” value was at most 0.

On to `O=C(Nc1ccccc1-c1cn2c(CN3CCNCC3)csc2n1)c1cnc2ccccc2n1`, for which the “scaled lipid accumulation score” value by setting is: under setting [1], 0.121; under setting [2], 0.384. For `CCOC(=O)[C@H](CCc1ccccc1)N[C@@H](C)C(=O)N1[C@H](C(=O)O)C[C@H]2CCCC[C@@H]21` [Trandolapril], under setting [2], the “scaled lipid accumulation score” value is 0.059 and 0.177.

For `CCCCCC(=O)/C=C/[C@@H]1[C@@H](CCCCCCC(=O)O)[C@@H](O)C[C@H]1O` [15-keto Prostaglandin F1.alpha.], the “scaled lipid accumulation score” value under setting [3] was at most 0. As to `Cc1cnc(CNC(=O)c2c(=O)c3ccc(N4CCCN(C)CC4)nc3n3c2sc2ccccc23)cn1`, the “scaled lipid accumulation score” value reads like this: under setting [4], at most 0; under setting [5], at most 0; under setting [6], at most 0; under setting [2], at most 0.

For the molecule `CC(CN(C)C)CN1c2ccccc2Sc2ccccc21` (centres undefined) [Trimeprazine tartrate], the “scaled lipid accumulation score” value was 0.689. Also, the “scaled lipid accumulation score” value under setting [2] is 0.834. `CC(CN(C)C)CN1c2ccccc2CCc2ccccc21` (centres undefined) [Trimipramine maleate]: the “scaled lipid accumulation score” value was 0.715 (library stock concentration: 4.9 mM) and 0.647 under setting [2]. For `CC(CN(C)C)CN1c2ccccc2CCc2ccccc21` (centres undefined) [Trimipramine maleate salt], the “scaled lipid accumulation score” value is 0.27. In the case of `CCOC(=O)[C@H](CCc1ccccc1)N[C@H]1CCc2ccccc2N(CC(=O)O)C1=O`, the “scaled lipid accumulation score” value under setting [2] was at most 0. Consider `CCOC(=O)[C@H](CCc1ccccc1)N[C@H]1CCc2ccccc2N(CC(=O)O)C1=O` [Benazepril HCl], for which the “scaled lipid accumulation score” value is, setting by setting: under setting [1], at most 0; under setting [2], at most 0. In the case of `COc1ccc2c(c1)N(C[C@H](C)CN(C)C)c1ccccc1S2` [Methotrimeprazine maleat salt], the “scaled lipid accumulation score” value is 0.642. Take `CCOC(=O)[C@H](CCc1ccccc1)N[C@H]1CCc2ccccc2N(CC(=O)O)C1=O` [Benazepril hydrochloride]: the “scaled lipid accumulation score” value under setting [2] was ≤ -0.027 and 0.038. As for `CC(CN(C)C)CN1c2ccccc2Sc2ccccc21.O=C(O)C(O)C(O)C(=O)O` (centres undefined) [Trimeprazine tartrate], where the note is “library stock concentration: 4.5 mM”, the “scaled lipid accumulation score” value is 0.915 (active). On to `CC(CN(C)C)CN1c2ccccc2CCc2ccccc21.O=C(O)/C=C\C(=O)O` (centres undefined) [Trimipramine maleate], for which, under setting [2], the “scaled lipid accumulation score” value was 0.877 (active). Same read-out and setting: with `COc1ccc(-c2oc3c(CC=C(C)C)c(O[C@@H]4O[C@H](CO)[C@@H](O)[C@H](O)[C@H]4O)cc(O)c3c(=O)c2O[C@@H]2O[C@@H](C)[C@H](O)[C@@H](O)[C@H]2O)cc1` the figure was at most 0. For the molecule `COc1ccc(-c2oc3c(CC=C(C)C)c(O[C@@H]4O[C@H](CO)[C@@H](O)[C@H](O)[C@H]4O)cc(O)c3c(=O)c2O[C@@H]2O[C@@H](C)[C@H](O)[C@@H](O)[C@H]2O)cc1` [Icariin], the “scaled lipid accumulation score” value by setting is: under setting [1], 0.048; under setting [2], at most 0. For the molecule `CCCCC[C@H](O)/C=C/[C@H]1[C@H](O)CC(=O)[C@@H]1C/C=C\CCCC(=O)OCC(O)CO` (some centres undefined) [Prostaglandin E2-1-glyceryl ester], the “scaled lipid accumulation score” value under setting [3] is at most 0. Consider `CCCCC[C@H](O)/C=C/[C@@H]1[C@@H](C/C=C\CCCC(=O)NCC)[C@@H](O)C[C@H]1O` [Prostaglandin F2.alpha. ethyl amide], for which the “scaled lipid accumulation score” value under setting [3] is at most 0. On to `CCCCCCCCCCCCCCOc1ccc(C(=O)O)o1`, for which, under setting [3], the “scaled lipid accumulation score” value is 0.036. On to `COc1ccc(-c2cnc3c(-c4ccsc4)cnn3c2)cc1` [VEGF Receptor 2 Kinase Inhibitor IV], for which the “scaled lipid accumulation score” value under setting [1] is at most 0.
